Laboratory results published in PubChem BioAssay AID743343 (Broad Institute, 2014).
Measured potencies and affinities stand elsewhere. Unmarked numbers belong to inactive results. The rule behind the calls is not given here.

test system: Drosophila melanogaster bursicon receptor LGR2 (rickets); test: LGR2 antagonists, dose response, cell-based, HEK293, CRE-luciferase reporter, cherry pick, set 2 (AID 743343); conditions: bursicon-induced cAMP antagonist; series mostly up to 35 µM; activity change, negative = inhibition: at the top concentration

Row | Compound | activity change, negative = inhibition
1 | O=C(NCCOc1ccccc1)[C@@H]1CCCN1C(=O)c1cccs1 | -14% [at 16 µM]
2 | O=C(Cc1ccncc1)NCC[C@H]1CC[C@H](NC(=O)C2CCCC2)[C@H](CO)O1 | -21.3%
3 | CC1(c2ccccc2Cl)NC(=O)N(CC(=O)N2CCc3ccccc32)C1=O (centres undefined) | 27.4%
4 | COc1cc(NC2CCCCC2O)c2nc(-c3ccc(Cl)cc3)ccc2c1 (centres undefined) | 24.1%
5 | c1ccc(COc2cccc(-c3cc4nc(NCCCn5ccnc5)ccn4n3)c2)cc1 | -31.2%
6 | CCOc1cccc2sc(Nc3nc4ccc(NC(C)=O)cc4s3)nc12 | 12.2%
7 | COc1cc(CNCCO)cc(Cl)c1OCc1ccc(Cl)cc1Cl | 1.33%
8 | Cc1cccc(Cn2ncc(Cl)c(Cl)c2=O)c1 | 6.59%
9 | COc1cccc(C#Cc2ccc([C@@H]3[C@@H](CO)N(C(=O)C4CCC4)[C@H]3C#N)cc2)c1 | -11.3%
10 | CCc1nnc(NC(=O)CSc2nnc3ncccn23)s1 | 3.4%
11 | C[C@@H]1CN([C@H](C)CO)C(=O)Cc2cc(NC(=O)Nc3ccc(F)cc3)ccc2O[C@@H]1CN(C)CC1CCCCC1 | -12.7%
12 | COc1ccccc1C=NNC(=O)c1ccncc1 | 17%
13 | O=C(NCc1ccco1)c1cc(NS(=O)(=O)c2cccc([N+](=O)[O-])c2)ccc1O | 42.5%
14 | CO[C@H]1CN(C)C(=O)c2ccc(NC(=O)c3ccc(-c4ccccc4)cc3)cc2OC[C@@H](C)NC[C@@H]1C | 12.9%
15 | Cc1ccc(S(=O)(=O)N2[C@@H](CO)CO[C@H]2CC(=O)OCc2ccccc2)cc1 | -1.23%
16 | C[C@@H]1CN([C@H](C)CO)C(=O)c2cc(NC(=O)Nc3cccc4ccccc34)ccc2O[C@@H]1CN(C)C(=O)Nc1ccccc1 | -8.77%
17 | C=CCn1c(SCC(=O)Nc2ncc(Cc3ccc(C)c(Cl)c3)s2)nnc1-c1ccncc1 | 47.3%
18 | O=c1cc(-c2c(F)c(F)c(F)c(F)c2F)oc2ccccc12 | 37.7% [at 16 µM]
19 | O=C(NCc1ccc(F)cc1)c1cc(C2CCCCN2S(=O)(=O)c2cccs2)on1 (centres undefined) | 3.39%
20 | COc1ccc2[nH]c3c(c2c1)CCN1C(=O)N([C@@H](C)C(=O)NCc2ccc(C)cc2)C(=O)[C@]31C | 15.9%

Row | Compound | activity change, negative = inhibition
21 | CO[C@H]1CN(C)C(=O)c2ccc(NC(=O)C3CC3)cc2OC[C@@H](C)N(C(=O)Cc2ccccn2)C[C@H]1C | -0.993%
22 | CCOC(=O)Nc1ccc(N2CCOCC2)c(S(=O)(=O)Nc2ccc(Cl)cc2)c1 | -36.6%
23 | O=[N+]([O-])c1cc(S(=O)(=O)N2CCCCCC2)ccc1Cl | 49.2%
24 | CC(C)N(C(=O)COC(=O)c1ccccc1C(=O)c1ccc(Cl)c([N+](=O)[O-])c1)C(C)C | 47% [at 16 µM]
25 | Cn1nnnc1Sc1ncnc2scc(-c3ccccc3C(F)(F)F)c12 | -21.3%
26 | O=[N+]([O-])c1ccc(-c2cnc(SC(c3ccccc3)c3ccccc3)[nH]2)cc1 | -31.3%
27 | CC[C@H](CO)Oc1cc(NCc2ccc(Cl)c(Cl)c2)c2ncn(C(C)C)c2c1 | -13.4%
28 | COC(=O)c1ccc(Nc2cc(C)nc3ccc(C)cc23)cc1 | -10.3%
29 | Cc1ccnc(N2C(=O)c3ccccc3C2Nc2ccc3c(c2)OCCO3)c1 (centres undefined) | -7.03%
30 | O=C(CN1CCOc2ccccc21)NCc1ccc(F)cc1 | -11.2%
31 | O=C(O)CSc1cc(NS(=O)(=O)c2cccc([N+](=O)[O-])c2)c2ccccc2c1O | -26.4%
32 | COc1ccc(S(=O)(=O)N2CCN(C(=O)c3ccc(C)o3)CC2)cc1 | 34.5%
33 | CC(C)CCNC(=O)C(c1ccc(O)cc1)N(Cc1cccs1)C(=O)C1COc2ccccc2O1 (centres undefined) | -52.9%
34 | COc1ccc(-c2nc(N)n(C(=O)c3cccs3)n2)cc1 | -18.4%
35 | Cc1ccc(S(=O)(=O)N2CCCc3nc(-c4ccc(F)cc4)ccc32)cc1 | 17.7%
36 | Cc1ccc(S(=O)(=O)Nc2ccc3c(c2)CC(=O)N([C@H](C)CO)C[C@H](C)[C@H](CN(C)Cc2ccc(Cl)c(Cl)c2)O3)cc1 | -12.7% [at 30 µM]
37 | N#C[C@H]1[C@@H](c2ccc(C3=CCCCC3)cc2)[C@H](CO)N1C(=O)c1ccccn1 | 18.3%
38 | Cc1cccn2c(CNCC3(c4ccccc4)CCCC3)c(C(=O)N3CCOCC3)nc12 | -3.35%
39 | COc1ccc(CCNC(=O)C2CCN(S(=O)(=O)c3ccc(Cl)cc3)CC2)cc1OC | 38.9%
